Only some compounds are listed: those with a hit (about 18% of all), similar ones and a draw of the others.
TDP1 cell CPT = growth inhibition of DT40 Tdp1-/-;hTDP1 cells with camptothecin (screen for TDP1 inhibitors); chicken DT40 Tdp1-/-;hTDP1 cells + 20 nM CPT, ATP luminescence, 48 h; Potency, µM (top dose mostly 46.2 µM), without a hit: top-dose activity change, negative = growth inhibition, hits mostly inhibitors; 420,000 tested, 12% active; AID 686979; note: potency is the fitted concentration of half-maximal effect; nearly all actives have a fitted effect of over 55% in size
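Chicken DT40 Tdp1-/- cells stably complemented with human TDP1 were seeded at 400 cells/well in medium containing 20 nM camptothecin, exposed to pin-transferred compounds, and grown at 37 °C for at least 48 hr. Viability was read as ATP luminescence.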
VP16 counter = inhibits Gal4-VP16 luciferase reporter, ROR gamma counter-screen; Drosophila S2 Gal4-VP16 UAS-luciferase, luminescence, 20 h; Potency, µM (titrated, usually from 53.6 µM), inactives show at the top dose activity, negative = inhibition, actives largely listed as inhibitors; 310,000 tested, 3.5% active; AID 2546;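 note: Gal4-VP16 expression switched on by copper sulfate through the metallothionein promoter; potency is the fitted concentration of half-maximal effect; nearly all actives have a fitted effect of over 50% in size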
LDHA block = LDHA (human) enzyme inhibition. activity change, % (values are at about 110 or 230 µM). P00338. purified LDHA, NADH/diaphorase-resazurin fluorescence; active compounds read low. 480,000 tested, 0.15% active; in the data active = activity change below about -30%; inconclusive = mostly about -25% to -30%;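 note: plate controls were DMSO wells for no effect and wells without enzyme for full effect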
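Human LDH5 at 2 nM final in Tris HCl pH 7.4 with 0.06 mM NADH and 0.2 mM pyruvate, reacted 5 minutes at room temperature. Remaining NADH coupled via diaphorase/resazurin; resorufin fluorescence read at 0 and 20 minutes, normalized to enzyme-free and DMSO wells.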
RORg inh = ROR gamma (mouse) transcription inhibition | P51450 | Drosophila S2 Gal4-RORgamma UAS-luciferase reporter, 20 h | Potency, µM (series often up to 53.6 µM), without a hit: top-dose activity change, negative = inhibition, usual class: inhibitors | 310,000 tested, 5.4% active | AID 2551; note: potency is the fitted concentration of half-maximal effect; nearly all actives have a fitted effect of over 60% in size
Target sequence (P51450 whole entry, looked up, the tested form may be a part): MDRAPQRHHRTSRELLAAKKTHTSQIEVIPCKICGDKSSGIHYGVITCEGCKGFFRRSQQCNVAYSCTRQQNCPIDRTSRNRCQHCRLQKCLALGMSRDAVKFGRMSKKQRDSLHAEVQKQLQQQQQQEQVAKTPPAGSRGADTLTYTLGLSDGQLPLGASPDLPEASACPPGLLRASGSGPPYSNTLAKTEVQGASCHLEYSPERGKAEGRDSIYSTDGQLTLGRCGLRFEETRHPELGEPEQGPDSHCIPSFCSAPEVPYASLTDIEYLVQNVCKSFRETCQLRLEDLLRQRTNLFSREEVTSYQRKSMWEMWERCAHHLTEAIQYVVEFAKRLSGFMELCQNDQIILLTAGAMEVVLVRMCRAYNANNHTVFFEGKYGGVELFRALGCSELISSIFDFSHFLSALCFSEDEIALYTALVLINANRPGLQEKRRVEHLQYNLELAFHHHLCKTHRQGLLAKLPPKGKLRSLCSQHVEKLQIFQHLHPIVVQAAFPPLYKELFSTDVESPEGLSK
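Using a luciferase readout, inhibitors were identified by reduced reporter activity in Drosophila cells coexpressing a copper-inducible Gal4–ROR gamma fusion and UAS-driven Photinus luciferase, incubated 20 hr after 700 uM copper sulfate.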
TDP1 cell noCPT = qHTS for Inhibitors of human tyrosyl-DNA phosphodiesterase 1 (TDP1): qHTS in cells in absence of CPT | AID 686978, 2013 | Potency, µM (titrated, usually from 46.2 µM), for inactives: at the top dose activity change, negative = growth inhibition, usual class: inhibitors | 420,000 tested, 15% active | DT40 Tdp1-/- hTDP1 cells, no CPT, ATP luminescence, 48 h; note: potency is the fitted concentration of half-maximal effect; nearly all actives have a fitted effect of over 55% in size
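No-CPT arm: Tdp1-/-;hTDP1 DT40 cells (400/well) plus compounds, incubated ≥48 hr at 37 °C. Readout CellTiter-Glo luminescence.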
IL-1B inflam inh = inhibitors of inflammasome signaling (IL-1 beta secretion). THP-1 LPS/ATP IL-1B secretion, AlphaLISA, 16 h; active compounds read low. activity change, % at 57.5 µM. 360,000 tested, 4.7% active. AID 743279; in the data active = activity change below about -50%; inconclusive = mostly about -30% to -49%
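Secreted IL-1B measured by AlphaLISA bead assay after 16 h compound exposure of THP-1 cells; compounds (final up to 57.5 uM) added 1 h before LPS (250 ng/mL) and ATP (1.25 mM) stimulation; lower signal means less secretion.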
Numbers without * were called inactive; ? = inconclusive; nt = not tested or not shown. Unless noted, calls come from the whole dose curve; as a rule, active = well fitted curve in the direction sought with a large enough effect; inconclusive = small, poorly fitted or top-dose-only effect, or another doubt; inactive = no such curve, though single readings can be large; an effect the other way counts as inactive or inconclusive. Unless noted, % is set by controls: 0 for no effect and ±100 for the full control effect.

SMILES | TDP1 cell CPT | VP16 counter | LDHA block | RORg inh | TDP1 cell noCPT | IL-1B inflam inh
N[C@@H](C(=O)O)c1cc(O)ccc1Cl | 2.4µM* | 1% | nt | 1% | 1.2µM* | nt
Cc1ccc(S(=O)(=O)N2[C@@H](c3ccc(Cl)cc3)C(C(=O)O)=CC[C@H]2c2cccc(Cl)c2)cc1 | -25% | nt | -6 | nt | 3% | 26
CCOC(=O)C(=O)N(C)c1c(CC)nc2c(OCc3ccccc3C)cccn12 | -24% | nt | 1 | nt | -22% | 9
Cc1ccc(CNC(=O)C2CCN(C(=O)c3cnn(-c4ccccc4)c3-n3cccc3)CC2)cc1 | 12µM* | nt | -6 | nt | 9.2µM* | nt
Cc1ccc(CSc2oc(-c3cccs3)nc2S(=O)(=O)c2ccccc2)cc1 | ? | nt | -3 | nt | ? | nt
NC(=S)NN=Cc1ccc(-c2ccc(S(=O)(=O)Nc3ncccn3)cc2)o1 | -9% | nt | -8 | nt | ? | 19
CCCCn1c(SCC(=O)NCc2ccco2)nc2ccccc2c1=O | ? | -1% | -4 | ? | -23% | -9
O=C(O)c1ccc2c(c1)C(=O)N(NC(=O)c1ccccc1)C2=O | -7% | 2% | -1 | -23% | -7% | ?
Cc1ccccc1C(=O)c1c[nH]c(C(=O)NCc2ccco2)c1 | ? | 10% | -5 | 37% | ? | -52*
COc1cc(CNC2CCCCCCC2)cc(Cl)c1OCC(N)=O | -13% | 6% | -8 | -7% | -13% | 0
CC(=O)N(c1ccccc1)c1ccccc1[N+](=O)[O-] | ? | nt | 1 | nt | 26µM* | 25
Cc1ccc2c(c1)c1nc3ccccc3nc1n2C | ? | -9% | -1 | -19% | ? | -6
O=C(NCC(=O)N(c1cccc(F)c1)C(C(=O)NCC1CCCO1)c1ccccc1)c1ccco1 (configuration not stated) | 2% | 3% | -6 | 6.3µM* | -8% | -2
O=C(Nc1cc([N+](=O)[O-])c2[nH]c(=O)c3ccccc3c2c1)C(F)(F)F | 0.29µM* | nt | 1 | nt | 1.8µM* | -5
Cc1nc2c(c(C)nn2-c2ccccc2)c(C)c1CCC(=O)Nc1ccc(F)cc1 | ? | nt | -6 | nt | 18µM* | nt
Nc1nc(N)c(Cc2ccc(Cl)cc2Cl)c(N)n1 | 26µM* | -21% | -8 | 24% | 23µM* | -6
CC1(C(=O)NCCC(F)(F)F)Cc2c(-c3ccccc3)ccnc2O1 (configuration not stated) | 6.5µM* | nt | -6 | nt | 5.8µM* | 0
Cc1ccc(C)c(N2CCN(C(=O)C(CC(C)C)NS(=O)(=O)c3ccc4nc(C)sc4c3)CC2)c1 (configuration not stated) | ? | nt | 1 | nt | 16µM* | nt
COc1ccc(N2CCCn3c2nc2c3c(=O)n(CCN3CCOCC3)c(=O)n2C)cc1 | -2% | 0% | -1 | 6% | -14% | 15
CNC(=O)c1ccc(C2Nc3cc(C(F)(F)F)ccc3S(=O)(=O)N2)cc1 (configuration not stated) | nt | nt | 10 | nt | nt | nt
C#Cc1ccc([C@H]2C=C(C(=O)NC3CC3)O[C@@H](OCC)[C@@H]2CCCO)cc1 | ? | -5% | -2 | -3% | 23µM* | -4
CN(C)S(=O)(=O)c1ccccc1CNS(=O)(=O)c1ccc2c(c1)CCCC2 | nt | nt | 4 | nt | nt | nt
O=C(NCc1ccco1)C1CCN(C(=O)N2CCOc3ccc(Cl)cc32)CC1 | -27% | nt | 0 | nt | ? | nt
Clc1ccccc1OCCCCN1CCNCC1 | -4% | -2% | -41* | -5% | -28% | -16
CC(C)CC1C(=O)N(Cc2cn(CCC3OCCO3)nn2)CCS(=O)(=O)N1Cc1ccc(-c2ccc(F)nc2)cc1 (configuration not stated) | 0% | nt | 1 | nt | -24% | 8
SMILES | TDP1 cell CPT | VP16 counter | LDHA block | RORg inh | TDP1 cell noCPT | IL-1B inflam inh
CC(C)Sc1nc(N2CCOCC2)c2c(c1C#N)CC(C)(C)N(C)C2 | 18µM* | 0% | 1 | -20% | 16µM* | 10
O=C(CCCn1c(=S)[nH]c2cc3c(cc2c1=O)OCO3)NCc1cccc(Cl)c1 | ? | ? | -17 | 13µM* | ? | 40
CCOc1ccc2ccccc2c1CNCc1ccco1 | nt | nt | -3 | nt | nt | nt
CSc1ccc(/C=C2\CCC(C3CCCC3)C2=O)cc1 (configuration not stated) | nt | nt | 10 | nt | nt | nt
CCCn1c(=O)[nH]c(=O)c2c1nc(CN1CCc3ccccc3C1)n2CCOC | nt | nt | 7 | nt | nt | nt
CCOc1ccc(CNc2nc(NCc3ccc(OCC)cc3)n(C(=O)C(C)C)n2)cc1 | nt | nt | 0 | nt | nt | nt
CCN=C1SC(CC(=O)NCC)C(=O)N1CC (configuration not stated) | 4% | -2% | -2 | -27% | -2% | -12
S=C1NC2=C(CCCC2=C2SCCS2)C(c2ccccc2)N1 (configuration not stated) | -16% | ? | 4 | 7.1µM* | 16µM* | -84*
Nc1ccc2c(c1)C(=O)C(=O)c1ccccc1-2 | 0.65µM* | 2.8µM* | 32 | 1.8µM* | 0.92µM* | -122*
Cc1csc(NC(=O)CCc2ncc(-c3ccc(F)cc3F)o2)n1 | nt | nt | 3 | nt | nt | nt
CC1=NN(C(N)=S)C(=O)C1N=Nc1c(C)cc(C)cc1C (configuration not stated) | 0.52µM* | 1.8µM* | -6 | 0.5µM* | 0.58µM* | 12

Screens from PubChem BioAssay.
